Reference: paper PMC5540273 (PLoS ONE, 2017)
Several values for one entry are separate records, joined by “and”; a condition that tells them apart may be missing. Identical values can stand only once. Like-named read-outs stand apart in the source and are kept apart here.

Tests used:
FLT3-autoinhibited = settings: concentration: 1 μM, replicates: in singlicate; n = 1
FLT3 = settings: concentration: 1 μM, replicates: in singlicate, n = 1
FLT4 = settings: concentration: 1 μM, replicates: in singlicate, n = 1
FRK = settings: concentration: 1 μM, replicates: in singlicate, n = 1
FYN = settings: concentration: 1 μM, replicates: in singlicate, n = 1
GAK = settings: concentration: 1 μM, replicates: in singlicate, n = 1
GCN2(Kin.Dom.2,S808G) = test system: T1, GCN2(Kin.Dom.2,S808G); settings: concentration: 1 μM, replicates: in singlicate, n = 1
T1 construct: gene EIF2AK4

GRK1 = settings: concentration: 1 μM, replicates: in singlicate; n = 1
GRK2 = test system: T2, GRK2; settings: concentration: 1 μM, replicates: in singlicate, n = 1
T2 construct: gene ADRBK1

GRK3 = test system: T3, GRK3; settings: concentration: 1 μM, replicates: in singlicate, n = 1
T3 construct: gene ADRBK2

GRK4 = settings: concentration: 1 μM, replicates: in singlicate; n = 1
GRK7 = settings: concentration: 1 μM, replicates: in singlicate; n = 1
GSK3A = settings: concentration: 1 μM, replicates: in singlicate, n = 1
GSK3B = settings: n = 1
HASPIN = test system: T4, HASPIN; settings: concentration: 1 μM, replicates: in singlicate, n = 1
T4 construct: gene GSG2

HCK = settings: concentration: 1 μM, replicates: in singlicate, n = 1
HIPK1 = settings: concentration: 1 μM, replicates: in singlicate; n = 1
HIPK2 = settings: concentration: 1 μM, replicates: in singlicate, n = 1
HIPK3 = settings: concentration: 1 μM, replicates: in singlicate, n = 1
HIPK4 = settings: concentration: 1 μM, replicates: in singlicate, n = 1
[1] = concentration: 1 μM, replicates: in singlicate
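Further: KINOMEscan kinase panel screen.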

## Cn1cc(-c2ccc3c(c2)CCN3C(=O)Cc2ccccc2Cl)c2c(N)ncnc21 [GSK2608885]
FLT3-autoinhibited
  %Inh: 20%
FLT3
  %Inh: 99.3%
FLT4
  %Inh: 99.8%
FRK
  %Inh: 97.9%
FYN
  %Inh: 97.1%
GAK
  %Inh: 33%
GCN2(Kin.Dom.2,S808G)
  %Inh: 81%
GRK1
  %Inh: 0%
GRK2
  %Inh: 0%
GRK3
  %Inh: 0%
GRK4
  %Inh: 0%
GRK7
  %Inh: 0%
GSK3A
  %Inh: 0%
GSK3B; [1]
  %Inh: 9%
HASPIN
  %Inh: 0%
HCK
  %Inh: 99.4%
HIPK1
  %Inh: 0%
HIPK2
  %Inh: 0%
HIPK3
  %Inh: 14%
HIPK4
  %Inh: 36%

## CNc1ncnc2[nH]ncc12 [SKF-18355]
FLT3-autoinhibited
  %Inh: 0%
FLT3
  %Inh: 0%
FLT4
  %Inh: 0%
FRK
  %Inh: 0%
FYN
  %Inh: 0%
GAK
  %Inh: 0%
GCN2(Kin.Dom.2,S808G)
  %Inh: 0%
GRK1
  %Inh: 29%
GRK2
  %Inh: 0%
GRK3
  %Inh: 0%
GRK4
  %Inh: 4%
GRK7
  %Inh: 0%
GSK3A
  %Inh: 0%
GSK3B; [1]
  %Inh: 25%
HASPIN
  %Inh: 44%
HCK
  %Inh: 16%
HIPK1
  %Inh: 42%
HIPK2
  %Inh: 0%
HIPK3
  %Inh: 12%
HIPK4
  %Inh: 0%

## Fc1ccc(-c2ncn(CCCN3CCOCC3)c2-c2ccccn2)cc1 [SB-211742]
FLT3-autoinhibited
  %Inh: 0%
FLT3
  %Inh: 20%
FLT4
  %Inh: 0%
FRK
  %Inh: 6%
FYN
  %Inh: 0%
GAK
  %Inh: 6%
GCN2(Kin.Dom.2,S808G)
  %Inh: 0%
GRK1
  %Inh: 0%
GRK2
  %Inh: 2%
GRK3
  %Inh: 0%
GRK4
  %Inh: 0%
GRK7
  %Inh: 0%
GSK3A
  %Inh: 0%
GSK3B; [1]
  %Inh: 0%
HASPIN
  %Inh: 0%
HCK
  %Inh: 6%
HIPK1
  %Inh: 38%
HIPK2
  %Inh: 0%
HIPK3
  %Inh: 0%
HIPK4
  %Inh: 26%

## N#Cc1ccc(-c2cc(-c3c[nH]nc3-c3ccccn3)ccn2)cc1 [GW693028]
FLT3-autoinhibited
  %Inh: 0%
FLT3
  %Inh: 0%
FLT4
  %Inh: 0%
FRK
  %Inh: 25%
FYN
  %Inh: 0%
GAK
  %Inh: 69%
GCN2(Kin.Dom.2,S808G)
  %Inh: 0%
GRK1
  %Inh: 0%
GRK2
  %Inh: 0%
GRK3
  %Inh: 70%
GRK4
  %Inh: 3%
GRK7
  %Inh: 0%
GSK3A
  %Inh: 12%
GSK3B; [1]
  %Inh: 4%
HASPIN
  %Inh: 0%
HCK
  %Inh: 0%
HIPK1
  %Inh: 0%
HIPK2
  %Inh: 0%
HIPK3
  %Inh: 0%
HIPK4
  %Inh: 0%

## COCCNC(=O)c1ccc(-c2cc(C(=O)NC3CC3)cc(F)c2C)cc1 [GW868318]
FLT3-autoinhibited
  %Inh: 0%
FLT3
  %Inh: 15%
FLT4
  %Inh: 5%
FRK
  %Inh: 32%
FYN
  %Inh: 2%
GAK
  %Inh: 0%
GCN2(Kin.Dom.2,S808G)
  %Inh: 12%
GRK1
  %Inh: 32%
GRK2
  %Inh: 0%
GRK3
  %Inh: 18%
GRK4
  %Inh: 7%
GRK7
  %Inh: 28%
GSK3A
  %Inh: 0%
GSK3B; [1]
  %Inh: 42%
HASPIN
  %Inh: 0%
HCK
  %Inh: 24%
HIPK1
  %Inh: 23%
HIPK2
  %Inh: 15%
HIPK3
  %Inh: 35%
HIPK4
  %Inh: 17%

## Nc1nc(-c2ccc3c(N)n[nH]c3c2)cc(N2CCCC2)n1 [GSK2227430]
FLT3-autoinhibited
  %Inh: 0%
FLT3
  %Inh: 0%
FLT4
  %Inh: 0%
FRK
  %Inh: 0%
FYN
  %Inh: 0%
GAK
  %Inh: 0%
GCN2(Kin.Dom.2,S808G)
  %Inh: 0%
GRK1
  %Inh: 0%
GRK2
  %Inh: 0%
GRK3
  %Inh: 0%
GRK4
  %Inh: 0%
GRK7
  %Inh: 0%
GSK3A
  %Inh: 0%
GSK3B; [1]
  %Inh: 0%
HASPIN
  %Inh: 0%
HCK
  %Inh: 0%
HIPK1
  %Inh: 5%
HIPK2
  %Inh: 0%
HIPK3
  %Inh: 0%
HIPK4
  %Inh: 0%

## CC(C)(CN)c1nc(-c2ccc(Cl)c(O)c2)c(-c2ccncc2)[nH]1.O=C(O)C(F)(F)F [SB-477794]
FLT3-autoinhibited
  %Inh: 0%
FLT3; 1 µM
  %Inh: 0% and 29%
FLT4; 1 µM
  %Inh: 78% and 74%
FRK; 1 µM
  %Inh: 99.5% and 99.1%
FYN; 1 µM
  %Inh: 97.3% and 96.8%
GAK; 1 µM
  %Inh: 71% and 56%
GCN2(Kin.Dom.2,S808G); 1 µM
  %Inh: 14% and 0%
GRK1
  %Inh: 0%
GRK2; 1 µM
  %Inh: 0% and 26%
GRK3; 1 µM
  %Inh: 65% and 0%
GRK4
  %Inh: 0%
GRK7
  %Inh: 0%
GSK3A; 1 µM
  %Inh: 49% and 58%
GSK3B; concentration: 1 μM, replicates: in singlicate, 1 µM
  %Inh: 29% and 14%
HASPIN; 1 µM
  %Inh: 58% and 57%
HCK; 1 µM
  %Inh: 96.6% and 96%
HIPK1
  %Inh: 0%
HIPK2; 1 µM
  %Inh: 1% and 37%
HIPK3; 1 µM
  %Inh: 20% and 4%
HIPK4; 1 µM
  %Inh: 0% and 13%

## CN(C1=C(c2ccccc2)C(=O)NC1=O)c1ccccc1 [SB-334860]
FLT3-autoinhibited
  %Inh: 3%
FLT3
  %Inh: 0%
FLT4
  %Inh: 20%
FRK
  %Inh: 2%
FYN
  %Inh: 39%
GAK
  %Inh: 7%
GCN2(Kin.Dom.2,S808G)
  %Inh: 0%
GRK1
  %Inh: 9%
GRK2
  %Inh: 8%
GRK3
  %Inh: 7%
GRK4
  %Inh: 0%
GRK7
  %Inh: 0%
GSK3A
  %Inh: 13%
GSK3B; 1 µM
  %Inh: 0%
HASPIN
  %Inh: 0%
HCK
  %Inh: 0%
HIPK1
  %Inh: 3%
HIPK2
  %Inh: 0%
HIPK3
  %Inh: 15%
HIPK4
  %Inh: 2%
